The source made the active and inactive calls. The limit is not given here; nearly all actives have IC50 up to about 8.1 µM.
test: small molecules binding CAG repeat RNA – biochemical, fluorescence, dose response (AID 686959); settings: r(CAG) RNA repeat binding

SMILES | IC50
COC(=O)c1sc(N2C(=O)C(O)=C(C(=O)c3ccc(C)o3)C2c2ccc([N+](=O)[O-])cc2)nc1C (stereo unspecified) | 636 nM (active)
Cc1cc(N2C(=O)C(O)=C(C(=O)c3cc4ccccc4o3)C2c2cccc(Cl)c2)no1 (stereo unspecified) | 1190 nM (active)
CCOC(=O)C1=C(C)NC(SCc2cc(=O)[nH][nH]2)=C(C#N)C1c1cccs1 (stereo unspecified) | 7400 nM (active)
COc1ccc(Cn2c(O)c(/C=N/NC(=O)c3cccnc3)c3ccccc3c2=O)cc1 | 3070 nM (active)
Cc1ccc2c(c1)c(N=Nc1cccc(C(=O)O)c1)c(O)n2C | 5070 nM (active)
CCc1nnc(NS(=O)(=O)c2ccc(N/C=C/C(=O)c3ccc(C)cc3)cc2)s1 | 1900 nM (active)
N#CC1=C(N)n2c(s/c(=C\c3ccco3)c2=O)=C(C#N)C1c1ccco1 (stereo unspecified) | 5380 nM (active)
Cc1ccc2nc(N3C(=O)C(O)=C(C(=O)c4ccco4)C3c3ccc(C)o3)sc2c1 (stereo unspecified) | 624 nM (active)
O=C(C1=C(O)C(=O)N(c2nc3ccc(Cl)cc3s2)C1c1ccco1)c1ccco1 (stereo unspecified) | 987 nM (active)
CCCOc1ccc(N2C(=O)CC(S/C(N)=N/N=C(\C)c3cccs3)C2=O)cc1 (stereo unspecified) | 7760 nM (active)
O=C(O)CCCCCn1c(O)c(C=C2N=c3ccccc3=N2)sc1=S | 3870 nM (active)
Oc1ccc(/C=N/Nc2ccnc3cc(Cl)ccc23)c(O)c1O | 2500 nM (active)
O=c1[nH]n2c(=O)c3c([nH]c2c1N=Nc1cccc(Cl)c1)CCC3 | 2330 nM (active)
CC(C)c1ccc(C2c3[nH]c4ccccc4c3C[C@H]3C(=O)N(c4ccccc4C(=O)N4CCC[C@@H]4C(=O)O)C(=O)N23)cc1 (stereo partly specified) | 2840 nM (active)
COc1cc(/C=C2\C(=O)N(c3ccc(NC(C)=O)cc3)N=C2c2ccccc2)ccc1O | 2900 nM (active)
N/C(=N\N=C\c1cccs1)SC1CC(=O)N(c2ccc(Br)cc2)C1=O (stereo unspecified) | 8270 nM (active)
